This is an account of results in PubChem BioAssay.

Active and inactive are the calls of the source.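 Rule for the calls, unless noted: active = visual image review flags a hit and inhibition of aggregation exceeds 20%; inconclusive = visual hit but inhibition at or below 20%; inactive = no hit on visual image review.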

A short description of assay [1]: inhibitors of TNFa-induced NFkB p65 translocation, primary screen, imaging, HUVEC, MLSMR starter and 10KST1 sets (AID 438;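 active = inhibition above 20% together with a positive visual image hit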;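 note: compound added about 3h40 before a 20 min TNFalpha stimulation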;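 for inhibition: signal is the nuclear over cytoplasmic p65 intensity ratio per well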). As to conditions: HUVEC TNFa-induced p65 nuclear translocation; cell count: measured here: nuclei count (cytotoxicity indicator), at 2.08 µM; inhibition: at 2 µM, stronger effect = higher value, 0% TNFa-plus-vehicle, 100% no-TNFa wells.
A short description of assay [2]: reduction of polyQ htt aggregates in cells – imaging, exon1htt(103Q)mCFP cells, high-content imaging, primary screen (AID 483).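 For nuclei count: percent of the per-plate median nuclei count of sample wells.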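 Note: compound exposure lasted 3 days before fixation.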 As to conditions: exon1htt(103Q)mCFP cell line, aggregate imaging, at 2 µM; inhibition of aggregation: stronger effect = higher value; nuclei count: measured here: cell count, toxicity.
A short description of assay [3]: endothelial E-selectin expression blockers – imaging, HUVEC, immunofluorescence, MLSMR starter and 10KST1 sets, primary screen (AID 487;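 active = visually confirmed hit in the image check and inhibition above 20%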;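 for inhibition: signal is fraction of cell area covered by stained E-selectin grains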;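 for nuclei count: 100% = median nuclei count of all wells on the same plate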). The conditions noted are these: HUVEC TNFalpha-induced E-selectin immunofluorescence imaging, at 2 µM; inhibition: stronger effect = higher value; nuclei count: measured here: cell number, toxicity.
In assay [4] the target is Voltage-gated potassium channel subunit beta-2 (Rattus norvegicus) (UniProt P62483). Kind of assay: inhibitors of rat Kvbeta2 reductase activity – biochemical, NADPH fluorescence, primary screen (AID 622;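 active = fluorescence slope higher than the sample average by over 3 SD, cut at about -0.22 in these data, passing the limit was not always enough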;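 note: slope of raw intensity against log time taken from 70 to 1610 s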). As to conditions: recombinant KvBeta, 4-cyanobenzaldehyde reduction, at 10 µM, stronger effect = higher value.
Sequence of Voltage-gated potassium channel subunit beta-2 (Rattus norvegicus) (P62483 whole entry, looked up): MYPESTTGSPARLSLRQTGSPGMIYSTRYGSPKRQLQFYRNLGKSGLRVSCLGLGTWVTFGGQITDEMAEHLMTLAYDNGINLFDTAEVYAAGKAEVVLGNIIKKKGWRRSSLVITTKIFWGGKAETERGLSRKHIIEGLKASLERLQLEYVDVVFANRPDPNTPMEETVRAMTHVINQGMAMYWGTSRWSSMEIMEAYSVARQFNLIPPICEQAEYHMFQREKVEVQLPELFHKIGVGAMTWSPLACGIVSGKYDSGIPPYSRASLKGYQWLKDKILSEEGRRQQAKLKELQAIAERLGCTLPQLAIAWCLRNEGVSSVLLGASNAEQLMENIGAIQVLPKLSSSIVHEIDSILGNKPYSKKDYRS
The target is the same in assay [5]. Kind of assay: enhancers of rat Kvbeta2 NADPH turnover – biochemical, NADPH fluorescence, primary screen (AID 623;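 active = NADPH fluorescence slope more negative than the mean of all samples by about 3 SD, 99.7% confidence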;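 note: fluorescence intensity change per second fitted from 20 to 320 s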). The conditions noted are these: Recombinant KvBeta, NADPH fluorescence decrease slope, 10 min; at 10 µM; stronger effect = lower value.
For assay [6], the target named is Alpha-2C adrenergic receptor (Homo sapiens) (UniProt P18825). Kind of assay: compounds altering alpha2C-coupled GIRK flux – cell-based, HEK293 alpha2C/GIRK1/2, thallium flux, primary screen (AID 624;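 active = fluorescence slope after compound addition differing from the mean of all screened samples at 99.7% confidence, in either direction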;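 note: slope of fluorescence ratio to pre-addition baseline per second over 15 to 24 s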). The conditions noted are these: thallium flux BTC fluorescence, at 10 µM, actives lie on both sides.
Sequence of Alpha-2C adrenergic receptor (Homo sapiens) (P18825 whole entry, looked up): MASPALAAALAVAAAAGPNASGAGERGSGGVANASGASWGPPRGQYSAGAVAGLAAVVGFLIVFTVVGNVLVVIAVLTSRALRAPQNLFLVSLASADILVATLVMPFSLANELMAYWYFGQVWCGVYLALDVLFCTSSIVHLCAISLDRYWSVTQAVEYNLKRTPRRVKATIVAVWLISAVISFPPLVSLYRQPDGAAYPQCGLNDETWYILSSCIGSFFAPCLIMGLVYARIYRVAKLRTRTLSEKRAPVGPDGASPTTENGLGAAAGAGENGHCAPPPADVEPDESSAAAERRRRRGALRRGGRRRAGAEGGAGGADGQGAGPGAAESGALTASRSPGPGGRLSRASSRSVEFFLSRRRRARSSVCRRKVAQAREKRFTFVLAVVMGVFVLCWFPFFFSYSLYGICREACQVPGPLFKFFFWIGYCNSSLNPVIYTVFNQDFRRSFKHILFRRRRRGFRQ
A short description of assay [7]: blockers of RIG-like receptor reporter activation – cell-based, Sendai virus stimulus, luciferase, 10K MLSCN set, TLR/RLR signaling modifier project, primary screen (AID 602276;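 active = inhibition at or above 50% at 10 µM; inactive = inhibition below 50%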;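 note: firefly luciferase from ISG56 promoter only with Renilla not read in this screen; 0% = Sendai virus plus DMSO and 100% = medium plus DMSO without virus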). The conditions noted are these: HEK293 RL24 IRF3 luciferase reporter, at 10 µM, stronger effect = higher value. A general note: In a reporter assay the amount or activity of a reporter protein is the signal.

A short description of assay [8]: TLR3 IRF3 reporter activation blockers – cell-based, poly I:C stimulus, luciferase, 10K MLSCN set, primary screen (AID 602277;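 active = inhibition of the reporter signal at or above 50%; inactive = inhibition below 50%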). The conditions noted are these: HEK293-TLR3 RL24 IRF3 luciferase reporter, at 10 µM, stronger effect = higher value.

A word on the inhibition: it is the change of the read-out against control, counted positive when it falls. With `CN(c1ccc(OCc2nnc(-c3ccccc3)o2)cc1)S(=O)(=O)c1ccccc1`, in assay [1], the cell count turned out to be 587. The inhibition is 10.1% (inactive) in assay [1], 21.6% (inactive) in assay [3], 11.5% (inactive) in assay [7] and -5.42% (inactive) in assay [8]. Moreover, the inhibition of aggregation in assay [2] is 13.2% (inactive). The nuclei count was 95% in assay [2] and 82% in assay [3]. Also, in assay [4], the fluorescence slope was -0.335 (inactive). In addition, in assay [5], the NADPH fluorescence slope was -5.4e-05 (inactive). The slope in assay [6] is 0.00414 (inactive).
Turning to `COc1ccc(N2CCN(CCNC(=O)CCS(=O)(=O)c3cccc4nsnc34)CC2)cc1`, the cell count in assay [1] is 747. The inhibition in assay [1] is -6.4% (inactive); in assay [3], 15% (inactive); in assay [7], 16.8% (inactive); in assay [8], 15.8% (inactive). In assay [2], the inhibition of aggregation is -23% (inactive). Also, the nuclei count came to 101% in assay [2] and 109% in assay [3]. Moreover, the fluorescence slope in assay [4] is -0.598 (inactive). In addition, in assay [5], the NADPH fluorescence slope is -3.9e-05 (inactive). The slope in assay [6] was 0.00466 (inactive).
Turning to `CCN(CC)S(=O)(=O)c1ccc(NC(=O)Cn2cnc3ccccc3c2=O)cc1`, in assay [1], the cell count amounted to 321. Also, the inhibition is -1.8% (inactive) in assay [1], -112% (inactive) in assay [3], 12.3% (inactive) in assay [7] and 16% (inactive) in assay [8]. The inhibition of aggregation in assay [2] was 15.7% (inactive). The figures for the nuclei count in assay [2] and in assay [3] were 96% and 108%, respectively. In assay [4], the fluorescence slope is -0.483 (inactive). In addition, the NADPH fluorescence slope in assay [5] is -0.000135 (inactive). Besides, the slope in assay [6] is 0.0039 (inactive).
In the case of `COc1ccc(CC(=O)NCc2nnc(SCC(=O)Nc3nccs3)n2-c2ccccc2)cc1`, the cell count in assay [1] was 640. The inhibition was 5.8% (inactive) in assay [1], -36.8% (inactive) in assay [3], 12% (inactive) in assay [7] and 33.9% (inactive) in assay [8]. Besides, the inhibition of aggregation in assay [2] is 17.6% (inactive). The nuclei count was found to be 98.3% in assay [2] and 122% in assay [3]. For the same molecule, the fluorescence slope in assay [4] is -0.558 (inactive). For the same molecule, in assay [5], the NADPH fluorescence slope was -2.9e-05 (inactive). The slope in assay [6] is 0.00708 (inactive).
Regarding `CCc1c(C(=O)NCCc2ccc(OC)c(OC)c2)[nH]c(C)c1C(C)=O`, the cell count in assay [1] worked out at 274. For the same molecule, the inhibition was 2.4% (inactive) in assay [1], 5.2% (inactive) in assay [3], 17.6% (inactive) in assay [7] and 16.1% (inactive) in assay [8]. In assay [2], the inhibition of aggregation is -21.3% (inactive). The nuclei count in assay [2] was 107%; in assay [3], 93.4%. Moreover, the fluorescence slope in assay [4] is -0.34 (inactive). For the same molecule, the NADPH fluorescence slope in assay [5] was -1.2e-05 (inactive). Also, the slope in assay [6] was 0.00669 (inactive).
Consider `O=c1[nH]c(N2CCc3ccccc32)nc2c1CCCC2`, for which the cell count in assay [1] worked out at 309. Further, the inhibition in assay [1] is 1.1% (inactive); in assay [3], 14.7% (inactive); in assay [7], 6.82% (inactive); in assay [8], -14.4% (inactive). In assay [2], the inhibition of aggregation was 11% (inactive). In addition, the nuclei count worked out at 68.4% in assay [2] and 82.4% in assay [3]. Moreover, the fluorescence slope in assay [4] was -0.507 (inactive). The NADPH fluorescence slope in assay [5] was -4.2e-05 (inactive). Also, the slope in assay [6] is 0.0041 (inactive).
As for `N#CCCNCC1(c2ccccc2)CCCC1`, in assay [1], the cell count is 567. Further, the inhibition in assay [1] was -9.1% (inactive); in assay [3], 1.8% (inactive); in assay [7], 2.93% (inactive); in assay [8] it was 9.79% (inactive). Moreover, the inhibition of aggregation in assay [2] is -10.6% (inactive). Further, the nuclei count in assay [2] turned out to be 108%; in assay [3] it was 104%. Besides, in assay [4], the fluorescence slope is -0.576 (inactive). Also, the NADPH fluorescence slope in assay [5] was -4.5e-05 (inactive). Moreover, the slope in assay [6] was 0.00572 (inactive).
For the molecule `CC(C)(C)OC(=O)N1CCCC1C(=O)N1CCc2ccccc21` (stereo not drawn), in assay [1], the cell count was found to be 411. For the same molecule, the inhibition in assay [1] was 5.6% (inactive); in assay [3], -19.6% (inactive); in assay [7], 10.9% (inactive); in assay [8] it was 33.9% (inactive). For the same molecule, in assay [2], the inhibition of aggregation was -0.3% (inactive). Moreover, the results for the nuclei count in assay [2] and in assay [3] were 103% and 104%, respectively. In assay [4], the fluorescence slope is -0.614 (inactive). Further, the NADPH fluorescence slope in assay [5] is -1.2e-06 (inactive). Besides, the slope in assay [6] was 0.00514 (inactive).
Regarding `CC1CCc2nn(CC(=O)NCCN3CCCCC3C)cc2C1` (stereo not drawn), the cell count in assay [1] was 621. For the same molecule, the inhibition was 12% (inactive) in assay [1], -11.5% (inactive) in assay [3], 7.09% (inactive) in assay [7] and 33.8% (inactive) in assay [8]. For the same molecule, the inhibition of aggregation in assay [2] was -27.1% (inactive). Also, the nuclei count in assay [2] worked out at 106%; in assay [3], 108%. In addition, in assay [4], the fluorescence slope was -0.62 (inactive). For the same molecule, the NADPH fluorescence slope in assay [5] was 6.4e-06 (inactive). In assay [6], the slope was 0.00605 (inactive).
Regarding `CCOC(=O)N1CCN(c2c(N3CCN(c4ccccc4OC)CC3)c(=O)c2=O)CC1`, the cell count in assay [1] is 651. In addition, the inhibition in assay [1] was -2.3% (inactive); in assay [3] it was -66.1% (inactive); in assay [7] it was 3.99% (inactive); in assay [8], 15% (inactive). Besides, in assay [2], the inhibition of aggregation was 18.3% (inactive). In addition, the results for the nuclei count in assay [2] and in assay [3] were 109% and 129%, respectively. Besides, the fluorescence slope in assay [4] is -0.532 (inactive). For the same molecule, the NADPH fluorescence slope in assay [5] was -2.1e-05 (inactive). Besides, the slope in assay [6] is 0.0077 (inactive).
As to `O=C(Cc1ccccc1)Nc1ccc(CN2CCOCC2)cc1`, the cell count in assay [1] is 451. Moreover, the inhibition in assay [1] is -5.4% (inactive); in assay [3], -2.9% (inactive); in assay [7], -34% (inactive); in assay [8], -71.3% (inactive). Moreover, in assay [2], the inhibition of aggregation was -17.1% (inactive). The values for the nuclei count in assay [2] and in assay [3] were 104% and 107%, respectively. Besides, the fluorescence slope in assay [4] was -0.418 (inactive). Further, in assay [5], the NADPH fluorescence slope was -3.3e-05 (inactive). Moreover, in assay [6], the slope is 0.00462 (inactive).
Turning to `Cc1ccc(-c2ccc(SCC(=O)Nc3nonc3C)nn2)cc1`, the cell count in assay [1] was found to be 413. Further, the inhibition in assay [1] is 2.2% (inactive); in assay [3], -24.8% (inactive); in assay [7], 9.6% (inactive); in assay [8], 15.8% (inactive). Moreover, the inhibition of aggregation in assay [2] was -2% (inactive). Further, the nuclei count in assay [2] worked out at 103%; in assay [3], 108%. Moreover, the fluorescence slope in assay [4] was -0.283 (inactive). Moreover, the NADPH fluorescence slope in assay [5] was -5.6e-05 (inactive). Further, in assay [6], the slope is 0.00591 (inactive).
As to `CN1CCc2c(sc3c2c(=O)n(-c2cccc(Cl)c2)c2nncn32)C1`, the cell count in assay [1] was 579. For the same molecule, the inhibition in assay [1] was 13.9% (inactive); in assay [3] it was 37.3% (inactive); in assay [7] it was -7.55% (inactive); in assay [8], 11.7% (inactive). Besides, in assay [2], the inhibition of aggregation is 5.9% (inactive). The nuclei count in assay [2] was found to be 112%; in assay [3], 105%. Further, the fluorescence slope in assay [4] was -0.513 (inactive). Moreover, in assay [5], the NADPH fluorescence slope is -3.5e-05 (inactive). In addition, the slope in assay [6] is 0.00609 (inactive).
